Laboratory results published in the supplement of paper PMC6555819.

How the values were obtained:
Assay in all cases: PBM binding z-score (relative to random genomic background probes); higher = stronger binding; sequences stand for … in GC…GCGATTGACAGCGTAGAATGAAGG
[1] = test system: PPARg:RXRa DBDmut IVT, anti-RXR (DBD mutation: RXRa K156A/R161A, NR concentration 270 nM, RXRa partner concentration 90 nM)
Procedure, shortened: (§1)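 Binding buffer was PBS pH 7.4 with 2% milk, 0.02% Triton X-100, 1 mM DTT, 0.2 mg/mL BSA and 0.4 mg/ml salmon testes DNA. In it, ligand-free nuclear receptor dimers were incubated 1 h on custom Agilent 4×180K protein-binding microarrays carrying double-stranded probes. Antibodies against each partner (one per run) detected binding, and z-scores were calculated against random background probes after regression normalization of scanned fluorescence.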

[2] = test system: PPARg:RXRa IVT, anti-PPARg (NR concentration 270 nM, RXRa partner concentration 90 nM)
Procedure, shortened: as §1

[3] = test system: PPARg homodimer (NR concentration 180 nM)
Procedure, shortened: as §1

[4] = test system: PXR:RXRa (NR concentration 270 nM, RXRa partner concentration 90 nM)
Procedure, shortened: as §1

[5] = test system: PXR homodimer (NR concentration 270 nM)
Procedure, shortened: as §1

[6] = test system: RARa:RXR (NR concentration 270 nM, RXRa partner concentration 90 nM)
Procedure, shortened: as §1

[7] = test system: RARa homodimer (NR concentration 270 nM)
Procedure, shortened: as §1

[8] = test system: RARb:RXRa (NR concentration 270 nM, RXRa partner concentration 90 nM)
Procedure, shortened: as §1

[9] = test system: RARb homodimer (NR concentration 270 nM)
Procedure, shortened: as §1

[10] = test system: RARg:RXRa (NR concentration 270 nM, RXRa partner concentration 90 nM)
Procedure, shortened: as §1

[11] = test system: RARg homodimer (NR concentration 270 nM)
Procedure, shortened: as §1

[12] = test system: RXRa DBDmut IVT, anti-RXR (DBD mutation: RXRa K156A/R161A, NR concentration 90 nM)
Procedure, shortened: as §1

[13] = test system: RXRa homodimer (NR concentration 180 nM)
Procedure, shortened: as §1

[14] = test system: THRa:RXRa (NR concentration 90 nM, RXRa partner concentration 90 nM)
Procedure, shortened: as §1

[15] = test system: THRa homodimer (NR concentration 90 nM)
Procedure, shortened: as §1

[16] = test system: VDR homodimer (NR concentration 270 nM)
Procedure, shortened: as §1

[17] = test system: VDR:RXRa (NR concentration 270 nM, RXRa partner concentration 90 nM)
Procedure, shortened: as §1

Sequence | PBM binding z-score [1] | PBM binding z-score [2] | PBM binding z-score [3] | PBM binding z-score [4] | PBM binding z-score [5] | PBM binding z-score [6] | PBM binding z-score [7] | PBM binding z-score [8] | PBM binding z-score [9] | PBM binding z-score [10] | PBM binding z-score [11] | PBM binding z-score [12] | PBM binding z-score [13] | PBM binding z-score [14] | PBM binding z-score [15] | PBM binding z-score [16] | PBM binding z-score [17]
CCGAGTAGGTGACGAGGGGGCATTCAGTGCGAAT | 5.58 | 5.86 | 1.39 | 4.21 | 5.4 | 2.76 | 0.823 | 1.75 | 1.89 | 2.34 | 2.1 | 1.05 | 1.35 | 3.34 | 0.888 | 3.45 | –
CCGAGTAGGTTACGAGGGGGCATTCATTGCGAAT | 4.44 | 4.49 | 1.17 | 4.23 | 0.535 | 2.77 | 0.224 | 1.94 | 2.05 | 3.01 | 2.09 | 1.21 | 2 | 3.7 | 0.405 | 2.02 | –
CTATGTAGGTTGAGGGGGTCATTCAGTTTGAAAG | 3.98 | 5.16 | 3.25 | 5.67 | 10.2 | 5.29 | 2.23 | 3.4 | 3.8 | 5.4 | 4.34 | 2.5 | 5.59 | 4.05 | 3.08 | 6.14 | –
CTATGTAGGTTAAGGGGGTCACTCAGTTTGAAAG | 7.55 | 7.88 | 6 | 5.64 | 10.5 | 5.73 | 3.18 | 3.61 | 3.95 | 5.13 | 3.79 | 1.85 | 5.58 | 3.79 | 2.06 | 5.29 | –
CTATGTAGGTTAAGGGGATCATTCAGTTTGAAAG | 7.23 | 6.92 | 1.89 | 1.01 | 0.432 | 0.816 | 0.323 | 1.05 | 0.917 | 0.82 | 0.66 | 0.605 | 1.12 | 0.96 | 0.136 | 0.834 | –
TTGAGTAGGTTACGGGGGCATTCAGGGATGAAGA | 6.29 | 6.86 | 5.24 | 3.31 | 3.21 | 3.81 | 2.56 | 2.9 | 2.59 | 3.71 | 3.05 | 2.36 | 3.3 | 3.83 | 2.02 | 4.22 | –
CCGAGTAGGTTACGAGGGGGCAGTCAGTGCGAAT | 4.71 | 4.53 | 2.79 | 3.74 | 1.86 | 2.38 | 0.525 | 2.15 | 2.02 | 2.81 | 2.42 | 0.582 | 1.55 | 3.29 | 0.478 | 1.68 | 3.95
CCGAGTAGGTTACGAGGGGGCACTCAGTGCGAAT | 4.86 | 4.51 | 1.46 | 4.32 | 3.02 | 2.87 | 0.931 | 2.04 | 2.29 | 3.19 | 2.39 | 0.868 | 2.17 | 3.74 | 0.205 | 2.68 | –
TCGAGTAGGTTACGGGGGAATTCAGGGATGAAGA | 4.46 | 4.91 | 1.34 | 1.33 | 0.36 | 1.17 | -0.238 | 1.62 | 1.1 | 1.42 | 1.05 | 0.995 | 1.37 | 1.93 | 0.716 | 0.477 | –
